Measurements from the supplement of paper PMC8975748.
Where a name gives a salt, the structure may show the parent alone.

System: Saccharomyces cerevisiae BY4741 SeMeCo community
Assay: z-score of prototroph abundance vs DMSO median; higher = larger share of this subpopulation than in DMSO controls
Settings: 10 µM; 24 h; SM minimal medium; subpopulation (auxotrophy): Prototroph
Protocol: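 Fluorescent four-plasmid SeMeCo (self-establishing metabolically cooperating S. cerevisiae BY4741 community; plasmids pH-mRuby2, pL-mWasabi, pU-eCFP, pM-TagRFP657) was grown 24 h in minimal SM medium with each Selleck FDA-approved drug at 10 µM in 384-well plates. Cells were fixed and imaged by high-content confocal microscopy. For each auxotrophic subpopulation (and the prototroph), a z-score gives the deviation from the DMSO vehicle-control population median.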

| Compound | z-score of prototroph abundance |
| --- | --- |
| O=C(O)C1=C(CSc2nnnn2CS(=O)(=O)O)CS[C@@H]2[C@H](NC(=O)[C@H](O)c3ccccc3)C(=O)N12 [Cefonicid sodium] | 0.12 |
| CCCCCCCCCC(=O)N[C@@H](Cc1c[nH]c2ccccc12)C(=O)N[C@H](CC(N)=O)C(=O)N[C@@H](CC(=O)O)C(=O)N[C@@H]1C(=O)NCC(=O)N[C@@H](CCCN)C(=O)N[C@@H](CC(=O)O)C(=O)N[C@H](C)C(=O)N[C@@H](CC(=O)O)C(=O)NCC(=O)N[C@H](CO)C(=O)N[C@@H]([C@H](C)CC(=O)O)C(=O)N[C@@H](CC(=O)c2ccccc2N)C(=O)O[C@@H]1C [Daptomycin] | -0.94 |
| C[C@@H](c1ncncc1F)[C@](O)(Cn1cncn1)c1ccc(F)cc1F [Voriconazole] | -11.6 |
| O=C(Cn1cnnn1)N[C@@H]1C(=O)N2C(C(=O)O)=C(CSc3nncs3)CS[C@H]12 [Ceftezole] | 0.89 |
| CC1(C)S[C@@H]2[C@H](NC(=O)Cc3ccccc3)C(=O)N2[C@H]1C(=O)O [Penicillin G Sodium] | 0.77 |
| COC(=O)Nc1nc2cc(Sc3ccccc3)ccc2[nH]1 [Fenbendazole] | 0.03 |
| CCOc1ccc(NC(C)=O)cc1 [Phenacetin] | -0.61 |
| CCn1cc(C(=O)O)c(=O)c2cc(F)c(N3CCN(C)CC3)cc21 [Pefloxacin Mesylate Dihydrate] | -0.64 |
| Cc1nc(Nc2ccc(F)cc2)nc(N2CCc3ccccc3C2C)c1C (stereo not given) [Revaprazan Hydrochloride] | -0.48 |
| CCCCOc1ccc(C(=O)CCN2CCCCC2)cc1 [Dyclonine HCl] | 0.35 |
| Cc1cc(CC(C)CC(C)(C)C)n(O)c(=O)c1 (stereo not given) [Piroctone Olamine] | -16.9 |
| CCCN[C@H]1CCc2nc(N)sc2C1 [Pramipexole 2HCl Monohydrate] | 0.72 |
| N=C(N)NC(=O)c1nc(Cl)c(N)nc1N [Amiloride HCl] | -0.41 |
| CCCc1nn(C)c2c(=O)[nH]c(-c3cc(S(=O)(=O)N4CCN(C)CC4)ccc3OCC)nc12 [Sildenafil Citrate] | 0.12 |
| CCC(=O)NS(=O)(=O)c1ccc(-c2c(-c3ccccc3)noc2C)cc1 [Parecoxib Sodium] | -1.76 |
| C=CCc1ccc(O)c(-c2ccc(O)c(CC=C)c2)c1 [Honokiol] | 1.92 |
| C=CC[N+]1([C@H]2C[C@H]3[C@@H]4CC[C@H]5C[C@H](O)[C@@H](N6CCOCC6)C[C@]5(C)[C@H]4CC[C@]3(C)[C@H]2OC(C)=O)CCCC1 [Rocuronium Bromide] | 0.88 |
| CO[C@@H]1[C@H](OC(=O)/C=C/C=C/C=C/C=C/C(=O)O)CC[C@]2(CO2)[C@H]1[C@@]1(C)O[C@@H]1CC=C(C)C [Fumagillin] | -1.67 |
| CCN(CC)CC#CCOC(=O)C(O)(c1ccccc1)C1CCCCC1 (stereo not given) [Oxybutynin] | -0.02 |
| C#C[C@]1(O)CC[C@H]2[C@@H]3CCc4cc(OC5CCCC5)ccc4[C@H]3CC[C@@]21C [Quinestrol] | -0.35 |

| Compound | z-score of prototroph abundance |
| --- | --- |
| CCC[C@@H]1C[C@@H](C(=O)N[C@@H]([C@H]2O[C@H](SC)[C@H](O)[C@@H](O)[C@H]2O)[C@@H](C)O)N(C)C1 [Lincomycin Hydrochloride Monohydrate] | -0.67 |
| CCOc1cc(NC(C)=O)ccc1C(=O)OC [Ethopabate] | -0.33 |
| C[C@H]1c2cccc(O)c2C(O)=C2C(=O)[C@]3(O)C(O)=C(C(N)=O)C(=O)[C@@H](N(C)C)[C@@H]3[C@@H](O)[C@@H]21 [Doxycycline monohydrate] | 0.75 |
| CC[C@H]1OC(=O)[C@H](C)[C@@H](O[C@H]2C[C@@](C)(OC)[C@@H](O)[C@H](C)O2)[C@H](C)[C@@H](O[C@@H]2O[C@H](C)C[C@H](N(C)C)[C@H]2O)[C@](C)(O)C[C@@H](C)C(=O)[C@H](C)[C@@H](O)[C@]1(C)O [Erythromycin] | -0.5 |
| Cc1c(-c2ccc(O)cc2)n(Cc2ccc(OCCN3CCCCCC3)cc2)c2ccc(O)cc12 [Bazedoxifene HCl] | -0.43 |
| NC(=O)C(c1ccccc1)(c1ccccc1)[C@@H]1CCN(CCc2ccc3c(c2)CCO3)C1 [Darifenacin HBr] | 0.34 |
| COc1cc([C@@H]2c3cc4c(cc3[C@@H](O[C@@H]3O[C@@H]5CO[C@@H](c6cccs6)O[C@H]5[C@H](O)[C@H]3O)[C@H]3COC(=O)[C@H]23)OCO4)cc(OC)c1O [Teniposide] | -1.62 |
| CC(=O)[C@H]1CC[C@H]2[C@@H]3CC=C4C[C@@H](O)CC[C@]4(C)[C@H]3CC[C@]12C [Pregnenolone] | 0.29 |
| COc1ccnc(C[S+]([O-])c2nc3cc(-n4cccc4)ccc3[nH]2)c1C (stereo not given) [Ilaprazole] | -0.51 |
| CC(C)NNC(=O)c1ccncc1 [Iproniazid] | -0.56 |
| COC(=O)Nc1nc2cc(C(=O)c3ccc(F)cc3)ccc2[nH]1 [Flubendazole] | 0.01 |
| OC[C@H]1O[C@H](OCC2O[C@@H](O)[C@H](O)[C@@H](O)[C@@H]2O)[C@H](O)[C@@H](O)[C@H]1O (stereo not given in full) [Melibiose] | -0.13 |
| CCOC(=O)OC(C)OC1=C(C(=O)Nc2ccccn2)N(C)S(=O)(=O)c2ccccc21 (stereo not given) [Ampiroxicam] | 0.81 |
| COc1ccc(C(=O)NCc2ccc(OCCN(C)C)cc2)cc1OC [Itopride hydrochloride] | -0.3 |
| CC[C@H](C)C(=O)O[C@H]1C[C@@H](C)C=C2C=C[C@H](C)[C@H](CC[C@@H]3C[C@@H](O)CC(=O)O3)[C@H]21 [Lovastatin] | -1.34 |
| O=C(O)c1cccnc1Nc1cccc(C(F)(F)F)c1 [Niflumic acid] | -0.15 |
| C/C(=C\C(=O)OCCCCCCCCC(=O)O)C[C@@H]1OC[C@H](C[C@@H]2O[C@H]2[C@@H](C)[C@H](C)O)[C@@H](O)[C@H]1O [Mupirocin calcium] | -0.73 |
| Nc1nc(N)c2nc(-c3ccccc3)c(N)nc2n1 [Triamterene] | 3.28 |
| CCN1CCN(C(=O)N[C@@H](C(=O)N[C@@H]2C(=O)N3C(C(=O)O)=C(CSc4nnnn4C)CS[C@H]23)c2ccc(O)cc2)C(=O)C1=O [Cefoperazone] | 0.07 |
| C[C@@H]1O[C@@H]1P(=O)(O)O [Fosfomycin Disodium] | 0.42 |
